# PubChem BioAssay (NCATS)
# Results filed as inconclusive are left out. Entries that show only a call come without a potency. The source made the active and inactive calls. The call rests on the fitted dose curve; in most records, active means well fitted inhibition curve with a large enough effect; inconclusive means small, poorly fitted or top-dose-only effect; inactive means flat fitted curve, though single readings scatter.
# Test system: Zika virus NS2B-NS3 protease
# Experiment: Primary screen GU AMC qHTS for Zika virus inhibitors (AID 1347154); further: nearly all actives have a fitted effect of over 70% in size
# Details: Zika NS2B-NS3 unlinked protease, AMC fluorogenic substrate; series mostly up to 54.1 µM
# Outline: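 Unlinked Zika NS2B hydrophilic domain–NS3 protease complex at 25 nM in 10 mM Tris-HCl pH 8.0, 0.01% Tween 20, with an AMC peptide substrate. Fluorescence change (340/450 nm) over 15 min at room temperature, normalized to controls, fitted to 4-parameter Hill.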
# Potency means the concentration at half of the fitted maximal effect.
row,Structure (SMILES),Potency
1,O=C1CN2Cc3c(ccc(Cl)c3Cl)N=C2N1,inactive
2,CC1(C)OC2CC3C4CC(F)C5=CC(=O)C=CC5(C)C4C(O)CC3(C)[C@]2(C(=O)CO)O1 (stereo partly specified),inactive
3,CN1[C@H]2CC[C@H]1CC(OC(=O)c1c[nH]c3ccccc13)C2 (stereo partly specified),inactive
4,CC[C@H](NC(=O)[C@H](C)NC)C(=O)N1C[C@@H](O)C[C@H]1Cc1c(-c2[nH]c3cc(F)ccc3c2C[C@H]2C[C@H](O)CN2C(=O)[C@H](CC)NC(=O)[C@H](C)NC)[nH]c2cc(F)ccc12,17.1 µM (active)
5,CCOC(=O)[C@@H](N)CCC(=O)N[C@@H](CSCc1ccccc1)C(=O)N[C@@H](C(=O)OCC)c1ccccc1,inactive
6,CNc1nc(-c2ccc3c(N)n[nH]c3c2)cc(N2C[C@@H](C(=O)NC3CCCCC3)CC[C@@H]2C)n1,inactive
7,COc1cc2nc(-c3cc(F)ccc3O)nc(N[C@@H]3CNC[C@@H]3C(C)(C)O)c2cc1OC,inactive
8,COC(=O)Nc1ccc(-c2nc(N3CCOCC3)c3cnn(C4CCN(C(=O)OC)CC4)c3n2)cc1,inactive
9,CNC(=O)[C@H](CC1=CN=C2C=CCC=C12)NC(=O)[C@@H](CC(=O)NO)CC(C)C,inactive
10,CCC(=C(c1ccc(O)cc1)c1ccc(OCCNC)cc1)c1ccccc1,inactive
11,Cc1nn(Cc2ccccc2Cl)c(C)c1CN(C)CC(O)COc1ccc(Cl)cc1 (stereo unspecified),inactive
12,CC(O)=C(C#N)C(=O)Nc1ccc(C(F)(F)F)cc1,inactive
13,COc1ccc2ccc(=O)oc2c1CC=C(C)C,inactive
14,NS(=O)(=O)c1ccc(Nc2nc(OCC3CCCCC3)c3[nH]cnc3n2)cc1,inactive
15,COc1c(C)cnc(Cn2cnc3c(Cl)nc(N)nc32)c1C,inactive
16,OC[C@H]1O[C@@H](O[C@H]2[C@@H](O)[C@@](O)(CO)O[C@@H]2CO)[C@H](O)[C@@H](O)[C@@H]1O,inactive
17,C[C@@H]1CC=CC=CC=CC=C[C@@H](O[C@@H]2O[C@H](C)[C@@H](O)[C@H](N)[C@H]2O)C[C@@H]2O[C@](O)(C[C@@H](O)C[C@@H]3O[C@@H]3C=CC(=O)O1)C[C@H](O)[C@@H]2C(=O)O,inactive
18,CC(C)=CCCC(C)=CCCC(C)=CCCC(C)=CCCC(C)=CCCC(C)=CCCC(C)=CCCC(C)=CCCC(C)=CCO,inactive

row,Structure (SMILES),Potency
1,CCc1cc(-c2n[nH]c(C)c2-c2ccc3c(c2)OCCO3)c(O)cc1O,inactive
2,CC(C)C[C@@H](C(=O)N[C@H](C(=O)OC1CCCC1)c1ccccc1)[C@H](O)C(=O)NO,inactive
3,C[C@H]1[C@H](O)O[C@@H]2O[C@@]3(C)CC[C@@H]4[C@H](C)CC[C@@H]1[C@@]24OO3,inactive
4,COc1ccc2c(c1)CC[C@H]1[C@@H]2CC[C@]2(C)[C@@H](NCCCCCCN3C(=O)C=CC3=O)CC[C@H]12,inactive
5,CC(C)c1c(C(=O)Nc2ccccc2)c(-c2ccccc2)c(-c2ccc(F)cc2)n1CC[C@H](O)C[C@@H](O)CC(=O)O,inactive
6,CN[C@H]1[C@@H](O[C@@H]2[C@H](O[C@@H]3[C@@H](O)[C@@H](O)[C@@H](N=C(N)N)[C@@H](O)[C@@H]3N=C(N)N)O[C@H](C)[C@@]2(O)C=O)O[C@@H](CO)[C@@H](O)[C@H]1O,inactive
7,C[C@@H]1[C@H](C)CC[C@]2(C(=O)O)CC[C@]3(C)C(=CC[C@@H]4[C@@]5(C)CC[C@H](O)C(C)(C)[C@H]5CC[C@]43C)[C@@H]12,inactive
8,COc1ccc(CCN(C)CCCOc2ccc(S(=O)(=O)c3[nH]c4ccccc4c3C(C)C)cc2)cc1OC,inactive
9,CCCCCOC(=O)Nc1nc(=O)n([C@@H]2O[C@H](C)[C@@H](O)C2O)cc1F (stereo partly specified),inactive
10,CCN(CC)CCCCNc1nc2cc(Cl)c(Cl)cc2nc1-c1ccc(-c2cccs2)s1,inactive
11,COc1ccc(C=CC(=O)Nc2ccccc2C(=O)O)cc1OC,inactive
12,C[C@]12C=CC(=O)C=C1CC[C@@H]1[C@@H]2[C@@H](O)C[C@@]2(C)[C@@H]1CC[C@]2(O)C(=O)CO,inactive
13,O=S(=O)(NCCNCC=Cc1ccc(Br)cc1)c1cccc2cnccc12,inactive
14,N=C1SC(=Cc2ccc(-c3ccc4c(c3)C(=O)NC4=O)o2)C(=O)N1c1ccc(Br)cc1,inactive
15,Cc1ccc(C(=O)N(CCCN)[C@@H](c2oc3cc(Cl)ccc3c(=O)c2Cc2ccccc2)C(C)C)cc1,inactive
16,CCC=CC[C@H]1C(=O)CC[C@@H]1CC(=O)OC,inactive
17,C[C@@H](O)[C@H]1C(=O)N2C(C(=O)OCOC(=O)C(C)(C)C)=C(SC3CN(C4=NCCS4)C3)[C@H](C)[C@H]12,inactive
18,CC[C@]1(O)C[C@H]2CN(CCC3=c4ccccc4=N[C]3[C@@](C(=O)OC)(c3cc4c(cc3OC)N(C)[C@H]3[C@@](O)(C(N)=O)[C@H](O)[C@]5(CC)C=CCN6CC[C@]43[C@@H]65)C2)C1,inactive
